# Measured values from PubChem BioAssay AID1159580 (chemical genetic matrix, 2015).
# In all, about 5,500 compounds went through this assay and about 2,000 (36%) were called active. Another 18% or so got no clear call; they are omitted. Cut-off read from the data, not from the text of the source: active = normalized growth mostly below about 0.91 (no sharp cut-off); inconclusive = no clear call, values can overlap the other calls; inactive = mostly above about 0.92. The list shows a part of the results.
# Test: chemical genetic growth profiling, strain panel (AID 1159580);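 note: tested at 20 µM; growth read once vehicle control cultures reached saturation at 30 °C; 1 = growth at the plate median or of vehicle wells; lower values mean less growth of the strain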
# Conditions: growth OD
# [1] = S. cerevisiae deletion strains, locus YAL013W, strain DEP1, active compounds read low
# [2] = S. cerevisiae deletion strains, locus YBR229C, strain ROT2, active compounds read low
# [3] = S. cerevisiae deletion strains, locus YDL101C, strain DUN1, active compounds read low
# [4] = S. cerevisiae deletion strains, locus YDL134C, strain PPH21, active compounds read low
# [5] = S. cerevisiae deletion strains, locus YDR150W, strain NUM1, active compounds read low
# [6] = S. cerevisiae deletion strains, locus YEL061C, strain CIN8, active compounds read low
# [7] = S. cerevisiae deletion strains, locus YGR078C, strain PAC10, active compounds read low
# [8] = S. cerevisiae deletion strains, locus YGR229C, strain SMI1, active compounds read low
# [9] = S. cerevisiae deletion strains, locus YHR030C, strain SLT2, active compounds read low
# [10] = S. cerevisiae deletion strains, locus YJR043C, strain POL32, active compounds read low
# [11] = S. cerevisiae deletion strains, locus YJR075W, strain HOC1, active compounds read low
# [12] = S. cerevisiae deletion strains, locus YKL190W, strain CNB1, active compounds read low
# [13] = S. cerevisiae deletion strains, locus YLR039C, strain RIC1, active compounds read low
# [14] = S. cerevisiae deletion strains, locus YLR262C, strain YPT6, active compounds read low
# [15] = S. cerevisiae deletion strains, locus YMR263W, strain SAP30, active compounds read low
# [16] = S. cerevisiae deletion strains, locus YNL153C, strain GIM3, active compounds read low
# [17] = S. cerevisiae deletion strains, locus YNL322C, strain KRE1, active compounds read low
# [18] = S. cerevisiae deletion strains, locus YOL006C, strain TOP1, active compounds read low
# [19] = S. cerevisiae deletion strains, locus YPL055C, strain LGE1, active compounds read low
# [20] = S. cerevisiae deletion strains, locus YPL241C, strain CIN2, active compounds read low
# [21] = S. cerevisiae strains, strain wild type, active compounds read low
smiles,measurement,setting,value
NC[C@@H]1CC[C@@H](N)[C@@H](O[C@H]2[C@H](O)[C@@H](O[C@H]3O[C@H](CO)[C@@H](O)[C@H](N)[C@H]3O)[C@H](N)C[C@@H]2N)O1,normalized growth,[1],0.987 (inactive)
same,normalized growth,"S. cerevisiae deletion strains, locus YBR021W, strain FUR4, active compounds read low",1.06 (inactive)
same,normalized growth,[2],0.959 (inactive)
same,normalized growth,"S. cerevisiae deletion strains, locus YCL029C, strain bik1, active compounds read low",0.985 (inactive)
same,normalized growth,"S. cerevisiae deletion strains, locus YDL035C, strain GPR1, active compounds read low",0.995 (inactive)
same,normalized growth,"S. cerevisiae deletion strains, locus YDL074C, strain BRE1, active compounds read low",0.983 (inactive)
same,normalized growth,[3],0.952 (inactive)
same,normalized growth,[4],0.993 (inactive)
same,normalized growth,"S. cerevisiae deletion strains, locus YDL185W, strain tfp1, active compounds read low",0.984 (inactive)
same,normalized growth,"S. cerevisiae deletion strains, locus YDL192W, strain arf1, active compounds read low",0.993 (inactive)
same,normalized growth,"S. cerevisiae deletion strains, locus YDR101C, strain arx1, active compounds read low",1 (inactive)
same,normalized growth,[5],0.986 (inactive)
same,normalized growth,"S. cerevisiae deletion strains, locus YDR162C, strain NBP2, active compounds read low",0.967 (inactive)
same,normalized growth,"S. cerevisiae deletion strains, locus YDR318W, strain mcm21, active compounds read low",1.01 (inactive)
same,normalized growth,"S. cerevisiae deletion strains, locus YDR388W, active compounds read low",1 (inactive)
same,normalized growth,"S. cerevisiae deletion strains, locus YDR502C, strain sam2, active compounds read low",1 (inactive)
same,normalized growth,[6],0.987 (inactive)
same,normalized growth,"S. cerevisiae deletion strains, locus YER110C, active compounds read low",0.996 (inactive)
same,normalized growth,"S. cerevisiae deletion strains, locus YER155C, strain BEM2, active compounds read low",1 (inactive)
same,normalized growth,"S. cerevisiae deletion strains, locus YER167W, strain BCK2, active compounds read low",0.98 (inactive)
same,normalized growth,"S. cerevisiae deletion strains, locus YGL078C, strain dbp3, active compounds read low",0.994 (inactive)
same,normalized growth,"S. cerevisiae deletion strains, locus YGL086W, strain mad1, active compounds read low",0.995 (inactive)
same,normalized growth,"S. cerevisiae deletion strains, locus YGL248W, strain PDE1, active compounds read low",0.978 (inactive)
same,normalized growth,[7],0.986 (inactive)
same,normalized growth,"S. cerevisiae deletion strains, locus YGR135W, strain pre9, active compounds read low",0.982 (inactive)
same,normalized growth,[8],1.01 (inactive)
same,normalized growth,"S. cerevisiae deletion strains, locus YGR252W, strain gcn5, active compounds read low",1.02 (inactive)
same,normalized growth,[9],0.995 (inactive)
same,normalized growth,"S. cerevisiae deletion strains, locus YHR079C, strain IRE1 (second series), active compounds read low",1 (inactive)
same,normalized growth,"S. cerevisiae deletion strains, locus YHR094C, strain hxt1, active compounds read low",1 (inactive)
same,normalized growth,"S. cerevisiae deletion strains, locus YHR129C, strain ARP1, active compounds read low",0.992 (inactive)
same,normalized growth,"S. cerevisiae deletion strains, locus YHR200W, strain rpn10, active compounds read low",0.988 (inactive)
same,normalized growth,"S. cerevisiae deletion strains, locus YIL066C, strain RNR3, active compounds read low",0.995 (inactive)
same,normalized growth,"S. cerevisiae deletion strains, locus YIL073C, strain SPO22, active compounds read low",0.971 (inactive)
same,normalized growth,"S. cerevisiae deletion strains, locus YIL125W, strain kgd1, active compounds read low",0.993 (inactive)
same,normalized growth,"S. cerevisiae deletion strains, locus YIR030C, strain dcg1, active compounds read low",0.985 (inactive)
same,normalized growth,"S. cerevisiae deletion strains, locus YJL095W, strain BCK1, active compounds read low",0.984 (inactive)
same,normalized growth,"S. cerevisiae deletion strains, locus YJL134W, strain LCB3, active compounds read low",0.978 (inactive)
same,normalized growth,"S. cerevisiae deletion strains, locus YJL168C, strain set2, active compounds read low",0.995 (inactive)
same,normalized growth,"S. cerevisiae deletion strains, locus YJL187C, strain SWE1 (second series), active compounds read low",0.977 (inactive)
same,normalized growth,[10],1.01 (inactive)
same,normalized growth,[11],0.996 (inactive)
same,normalized growth,"S. cerevisiae deletion strains, locus YKL009W, strain mrt4, active compounds read low",0.974 (inactive)
same,normalized growth,"S. cerevisiae deletion strains, locus YKL068W, active compounds read low",0.996 (inactive)
same,normalized growth,"S. cerevisiae deletion strains, locus YKL085W, strain MDH1 (second series), active compounds read low",0.983 (inactive)
same,normalized growth,"S. cerevisiae deletion strains, locus YKL085W, strain MDH1, active compounds read low",0.983 (inactive)
same,normalized growth,[12],1 (inactive)
same,normalized growth,"S. cerevisiae deletion strains, locus YKR001C, strain vps1, active compounds read low",0.994 (inactive)
same,normalized growth,[13],0.938 (inactive)
same,normalized growth,"S. cerevisiae deletion strains, locus YLR058C, strain SHM2, active compounds read low",0.974 (inactive)
same,normalized growth,"S. cerevisiae deletion strains, locus YLR102C, strain apc9, active compounds read low",0.993 (inactive)
same,normalized growth,[14],0.9 (inactive)
same,normalized growth,"S. cerevisiae deletion strains, locus YLR268W, strain sec22, active compounds read low",0.986 (inactive)
same,normalized growth,"S. cerevisiae deletion strains, locus YLR330W, strain CHS5, active compounds read low",0.981 (inactive)
same,normalized growth,"S. cerevisiae deletion strains, locus YLR342W, strain FKS1 (second series), active compounds read low",1.01 (inactive)
same,normalized growth,"S. cerevisiae deletion strains, locus YLR371W, strain rom2, active compounds read low",1 (inactive)
same,normalized growth,"S. cerevisiae deletion strains, locus YLR418C, strain cdc73, active compounds read low",0.968 (inactive)
same,normalized growth,"S. cerevisiae deletion strains, locus YML016C, strain PPZ1, active compounds read low",0.981 (inactive)
same,normalized growth,"S. cerevisiae deletion strains, locus YML032C, strain rad52, active compounds read low",1 (inactive)
same,normalized growth,"S. cerevisiae deletion strains, locus YML124C, strain tub3, active compounds read low",1.01 (inactive)
same,normalized growth,"S. cerevisiae deletion strains, locus YMR078C, strain ctf18, active compounds read low",1 (inactive)
same,normalized growth,"S. cerevisiae deletion strains, locus YMR223W, strain ubp8, active compounds read low",1.01 (inactive)
same,normalized growth,[15],0.983 (inactive)
same,normalized growth,"S. cerevisiae deletion strains, locus YMR307W, strain GAS1, active compounds read low",1.13 (inactive)
same,normalized growth,"S. cerevisiae deletion strains, locus YNL067W, strain RPL9B, active compounds read low",0.981 (inactive)
same,normalized growth,"S. cerevisiae deletion strains, locus YNL128W, strain TEP1, active compounds read low",0.98 (inactive)
same,normalized growth,[16],0.991 (inactive)
same,normalized growth,"S. cerevisiae deletion strains, locus YNL233W, strain BNI4, active compounds read low",0.994 (inactive)
same,normalized growth,"S. cerevisiae deletion strains, locus YNL250W, strain rad50, active compounds read low",0.983 (inactive)
same,normalized growth,"S. cerevisiae deletion strains, locus YNL271C, strain bni1, active compounds read low",1 (inactive)
same,normalized growth,"S. cerevisiae deletion strains, locus YNL298W, strain CLA4, active compounds read low",1.01 (inactive)
same,normalized growth,"S. cerevisiae deletion strains, locus YNL307C, strain MCK1, active compounds read low",0.997 (inactive)
same,normalized growth,[17],0.987 (inactive)
same,normalized growth,"S. cerevisiae deletion strains, locus YNR052C, strain pop2, active compounds read low",0.953 (inactive)
same,normalized growth,[18],0.917 (inactive)
same,normalized growth,"S. cerevisiae deletion strains, locus YOL012C, strain htz1",0.745 (inactive)
same,normalized growth,"S. cerevisiae deletion strains, locus YOL147C, strain pex11, active compounds read low",1.01 (inactive)
same,normalized growth,"S. cerevisiae deletion strains, locus YOR061W, strain CKA2, active compounds read low",0.95 (inactive)
same,normalized growth,"S. cerevisiae deletion strains, locus YOR069W, strain VPS5, active compounds read low",0.996 (inactive)
same,normalized growth,"S. cerevisiae deletion strains, locus YOR136W, strain idh2, active compounds read low",1 (inactive)
same,normalized growth,"S. cerevisiae deletion strains, locus YOR144C, strain elg1, active compounds read low",1 (inactive)
same,normalized growth,"S. cerevisiae deletion strains, locus YOR184W, strain ser1, active compounds read low",1.03 (inactive)
same,normalized growth,"S. cerevisiae deletion strains, locus YOR316C, strain cot1, active compounds read low",0.985 (inactive)
same,normalized growth,[19],0.984 (inactive)
same,normalized growth,[20],0.991 (inactive)
same,normalized growth,"S. cerevisiae deletion strains, locus YPR119W, strain clb2, active compounds read low",1 (inactive)
same,normalized growth,"S. cerevisiae deletion strains, locus YPR141C, strain kar3, active compounds read low",0.966 (inactive)
same,normalized growth,"S. cerevisiae deletion strains, locus YPR163C, strain tif3, active compounds read low",1.01 (inactive)
same,normalized growth,"S. cerevisiae deletion strains, locus YPR167C, strain met16, active compounds read low",0.988 (inactive)
same,normalized growth,"S. cerevisiae deletion strains, strain wtn01, active compounds read low",0.987 (inactive)
same,normalized growth,[21],0.992 (inactive)
N#Cc1c(N)oc(-c2ccco2)c1-c1ccco1,normalized growth,[1],0.893 (active)
same,normalized growth,[2],0.975 (inactive)
same,normalized growth,[3],0.968 (inactive)
same,normalized growth,[4],0.947 (inactive)
same,normalized growth,[5],0.937 (inactive)
same,normalized growth,[6],0.947 (inactive)
same,normalized growth,[7],0.948 (inactive)
same,normalized growth,[8],0.994 (inactive)
same,normalized growth,[9],0.415 (active)
same,normalized growth,"S. cerevisiae deletion strains, locus YHR087W, strain rtc3, active compounds read low",0.97 (inactive)
same,normalized growth,[10],0.943 (inactive)
same,normalized growth,[11],0.949 (inactive)
same,normalized growth,[12],0.992 (inactive)
same,normalized growth,[13],0.981 (inactive)
same,normalized growth,"S. cerevisiae deletion strains, locus YLR058C, strain SHM2 (second series), active compounds read low",0.961 (inactive)
same,normalized growth,"S. cerevisiae deletion strains, locus YLR085C, strain ARP6, active compounds read low",0.626 (active)
same,normalized growth,[14],0.999 (inactive)
same,normalized growth,"S. cerevisiae deletion strains, locus YML094W, strain GIM5, active compounds read low",0.875 (inactive)
same,normalized growth,"S. cerevisiae deletion strains, locus YMR219W, strain ESC1, active compounds read low",0.969 (inactive)
same,normalized growth,[15],0.917 (inactive)
same,normalized growth,[16],0.987 (inactive)
same,normalized growth,"S. cerevisiae deletion strains, locus YNL298W, strain CLA4 (second series), active compounds read low",0.888 (inactive)
same,normalized growth,[17],0.962 (inactive)
same,normalized growth,"S. cerevisiae deletion strains, locus YNR030W, strain Alg12, active compounds read low",0.903 (inactive)
same,normalized growth,[18],0.913 (inactive)
same,normalized growth,[19],0.789 (active)
same,normalized growth,[20],0.873 (inactive)
same,normalized growth,"S. cerevisiae deletion strains, locus YPR135W, strain CTF4, active compounds read low",0.694 (inactive)
same,normalized growth,[21],0.984 (inactive)
